The results in this text go back to PubChem BioAssay.

Each structure is given as a SMILES string. “And” between values parts separate entries of the source, which are not always exact repeats. Equal values may be shown once. For part of these data: Potency and affinity values are given separately. The source made the active and inactive calls. Unless noted, how the calls were made is not given here.

Assay [1] in a line: compounds altering circadian rhythm period length – cell-based, LOPAC library, luminescence reporter (AID 2774).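 Further: values are relative to mean of DMSO wells on each plate.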 Conditions: circadian reporter cells, at 7 µM, actives lie on both sides.
Assay [2] has as its system Hepatitis C virus NS3 helicase. The assay is described as follows: blockers of NS3h binding to ssDNA – biochemical, fluorescence polarization, LOPAC1280 library, primary screen (AID 687035; in the data active means inhibition above about 37%). Conditions: Purified HCV NS3 helicase, Cy5-dT15 ssDNA binding fluorescence polarization; stronger effect = higher value; concentration not given here.
Assay [3] is described as follows: compounds altering Cy5-DNA-NS3h complex signal – biochemical, LOPAC1280, artefact control for HCV NS3 helicase inhibitor project (AID 687037). Conditions: Cy5-DNA-NS3h complex fluorescence interference counterscreen.
Assay [4] relates to Aerobactin synthetase IucA (Klebsiella pneumoniae). In words: inhibition of K. pneumoniae IucA enzyme – biochemical, Tocris library, absorbance (AID 1345561).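 Further: 100% = enzyme without compound and 0% = no enzyme.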 Particulars: purified IucA enzyme assay, absorbance (OD) read-out; stronger effect = lower value;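 tested at 8 µM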.
In assay [5] the test system is Aerobactin synthetase IucA (Klebsiella pneumoniae, hypervirulent). The assay is described as follows: biochemical IucA inhibition screen of LOPAC library by absorbance (AID 1346212).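 Further: 100% = no compound wells and 0% = no enzyme wells.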 Conditions: IucA enzyme assay, absorbance (OD) readout; stronger effect = lower value;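 tested at 8 µM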.
Assay [6] is described as follows: viability loss with induced miR-34 in A549 – imaging, A549 dox-inducible miR-34, nuclei and caspase counts, primary screen (AID 1347080;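 active means compounds whose cell count with miR-34 switched on is under 0.7 times the count with it off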). Conditions: A549 miR-34 inducible, Hoechst nuclei count, 48 h.
The nature of assay [7]: blockers of cellular phospholipid synthesis – cell-based, LOPAC library, screen 4, primary screen (AID 1347384). Conditions: animal cells, phospholipid biosynthesis inhibition screen; at 10 µM.
A short description of assay [8]: galactose survival enhancers in mitochondrial complex I cybrids – cell-based, galactose medium, ATP luminescence, primary screen (AID 1645843;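 active means z-score of at least 1.8 in each of two replicates, scored against plate mean and spread of sample wells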;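 further: positive z means more ATP and so rescue of galactose-driven cybrid death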). Conditions: complex I mutant cybrid cells, 72 h, stronger effect = higher value.
The nature of assay [9]: yeast 75Q aggregation reduction – 75Q-TubU reporter (AID 1593). Conditions: Yeast 75Q polyglutamine aggregation reporter.
Assay [10] is described as follows: restoration of touch response, mutant HTT neurons – whole organism, C. elegans mechanosensory neurons, N-terminal huntingtin (AID 1599). Particulars: C. elegans polyQ-huntingtin mechanosensory neurons, stronger effect = higher value.
Assay [11] is described as follows: blockers of cytochrome c efflux from mitochondria – biochemical, purified mitochondria (AID 1603).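 Further: mouse liver mitochondria challenged with calcium chloride; signal normalized to the plate average as 100%.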 Conditions: stronger effect = lower value.
Assay [12] can be described thus: polyglutamine aggregate formation blockers (AID 1604). Particulars: polyglutamine-induced protein aggregation inhibition assay; stronger effect = higher value; tested at 2.5 µM.
The nature of assay [13]: glutamate transport activators, MN-1 cells, MN-1 cell line (AID 1612).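 Further: tested at 1 µM final; 0% = mean of DMSO vehicle wells on each plate; positive means more glutamate uptake than control and negative means less.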 Particulars: MN-1 motor neuron cells, stronger effect = higher value.
Assay [14] can be described thus: 75Q-TubH aggregate inhibition, S. cerevisiae, yeast (AID 1616). Conditions: S. cerevisiae 75Q-TubH polyglutamine aggregation suppression; stronger effect = higher value.
Assay [15] can be described thus: compounds altering viability of human ES cells (AID 493140).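 Further: cells exposed to compounds for four days before counting.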 Particulars: human embryonic stem cell survival screen; stronger effect = higher value.
Assay [16] is described as follows: P. berghei load reduction in hepatocytes – cell-based, HepG2, luciferase luminescence, HepG2 viability, primary screen (AID 624349; in the data active means parasite load remaining mostly below about 12%, no sharp cut-off; inactive means mostly above about 10%;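 further: 100% = mean of DMSO negative control wells on the same plate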). Particulars: P. berghei liver stage in HepG2, luciferase luminescence, concentration not given here; parasite load remaining: stronger effect = lower value; viability: measured here: HepG2 viability without parasites.
The nature of assay [17]: EMT-state selective cytotoxicity in co-culture – imaging, PC-3E GFP, TEM4-18 mCherry, primary screen (AID 1345086;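 active means compounds killing one labelled cell type while sparing the other, by normalised counts and ratio limits, not self-fluorescent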;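 further: cells exposed to compound for 72 h before imaging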;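 on red/green cell ratio (normalised): normalised mesenchymal count divided by normalised epithelial count so high means epithelial killing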). Conditions: PC-3E GFP / TEM4-18 mCherry co-culture, imaging cell counts, at 1 µM.
The target in assay [18] is Mitogen-activated protein kinase 7 (Homo sapiens) (UniProt Q13164). The assay is described as follows: Gal4-ERK5 driven luciferase induction – cell-based, HTS, primary screen (AID 1508626;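 active means luciferase signal above three times the same-plate solvent-only control wells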;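 further: luciferase driven by Gal4-ERK5 fusion binding five Gal4 sites before minimal TATA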). Conditions: HeLa Gal4-ERK5 transactivation, 18 h, at 5 µM, stronger effect = higher value.
Assay [19] is described as follows: MELAS cybrid and Rieske KO viability enhancers – cell-based, MELAS cybrids, Rieske KO mouse fibroblasts, CellTiter-Glo, primary screen (AID 1508586;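 active means mean z-score across replicates of 1.96 or higher in either the MELAS or the Rieske mutant cell line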;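 further: z relative to plate mean and SD of compound and empty wells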). Conditions: low glucose.
[20] abbreviates: measured here: relative caspase fold change +Dox/-Dox.
The mark [21] stands for this setting: measured here: total cells with miR-34 induction, stronger effect = lower value.
Setting [22] is: measured here: total cells without miR-34 induction.

Chain of Mitogen-activated protein kinase 7 (Homo sapiens) (Q13164 whole entry, looked up, the tested form may be a part): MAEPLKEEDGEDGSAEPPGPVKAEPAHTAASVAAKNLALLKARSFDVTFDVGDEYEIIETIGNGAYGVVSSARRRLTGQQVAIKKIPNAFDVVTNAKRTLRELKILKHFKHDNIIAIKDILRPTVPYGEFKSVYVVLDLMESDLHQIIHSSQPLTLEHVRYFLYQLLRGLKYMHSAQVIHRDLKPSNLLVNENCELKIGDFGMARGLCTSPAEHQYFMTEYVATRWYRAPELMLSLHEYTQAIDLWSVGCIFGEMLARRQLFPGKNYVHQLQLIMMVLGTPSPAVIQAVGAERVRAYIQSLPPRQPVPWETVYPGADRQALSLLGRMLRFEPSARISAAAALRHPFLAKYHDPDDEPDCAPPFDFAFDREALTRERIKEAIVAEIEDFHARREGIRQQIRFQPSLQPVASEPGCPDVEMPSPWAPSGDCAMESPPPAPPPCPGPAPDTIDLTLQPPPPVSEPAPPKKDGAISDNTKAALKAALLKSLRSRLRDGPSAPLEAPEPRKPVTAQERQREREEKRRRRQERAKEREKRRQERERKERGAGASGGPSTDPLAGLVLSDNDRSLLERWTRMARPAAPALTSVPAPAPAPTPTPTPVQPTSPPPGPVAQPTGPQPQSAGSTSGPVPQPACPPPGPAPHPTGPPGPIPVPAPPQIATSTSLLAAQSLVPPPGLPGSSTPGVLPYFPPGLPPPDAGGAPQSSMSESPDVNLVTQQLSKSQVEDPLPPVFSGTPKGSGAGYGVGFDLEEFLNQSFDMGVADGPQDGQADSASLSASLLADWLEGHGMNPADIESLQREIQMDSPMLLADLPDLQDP

Take `c1ccc2sc(C3(N4CCCCC4)CCCCC3)cc2c1`: the period change in [1] was -0.2 h (inactive). The inhibition in [2] is -3% (inactive). Further, the fluorescence ratio (interference) in assay [3] was 1 (inactive). The remaining activity in assay [4] was 107% (inactive); in [5], 110% (inactive). Further, the fold change in [6] (stronger effect = lower value) is 0.986 (inactive); in assay [6] (stronger effect = lower value, cell number ratio, induced over uninduced), 0.965 (inactive); in assay [6] (setting [20]), 1.78 and 0.772. The cell count in assay [6] (setting [21]) is 8350 and 7790; in assay [6] (setting [22]), 8470 and 8070. The compound was called inactive in [7]. The z-score in assay [8] is -1.48 (inactive) and -1.21 (inactive).

In assay [9], `C[N+](C)(C)CC#CCN1CCCC1=O` yielded a score of 1.29. Moreover, the rescue above control in assay [10] stood at 8.8. Further, the cytochrome c release ratio in [11] is 1.02. Also, the inhibition of aggregation in assay [12] was found to be 53.5%. The glutamate uptake change in assay [13] was 7.8%. The aggregation suppression score in assay [14] was determined as 1.08. Besides, the period change in assay [1] is -0.1 h (inactive). Also, in [2], the inhibition is -1% (inactive). In addition, the fluorescence ratio (interference) in assay [3] is 1 (inactive). The remaining activity in [4] is 124% (inactive); in assay [5], 112% (inactive). The fold change is 1.08 (inactive) and 0.881 (inactive) in assay [6] (stronger effect = lower value); 1.78 and 1.33 in assay [6] (setting [20]). Also, the cell count in [6] (setting [21]) was 9690 and 9120; in assay [6] (setting [22]), 8970 and 10300. In addition, the call in assay [7] was inactive. Moreover, the z-score in assay [8] was 0.5 (inactive) and 0.575 (inactive).

For `CC(=O)NCCc1c[nH]c2ccccc12`, the period change in assay [1] was 0.04 h (inactive). Moreover, in assay [2], the inhibition was -3% (inactive). In assay [3], the fluorescence ratio (interference) was 0.9 (inactive). The remaining activity in [4] was 90.2% (inactive); in assay [5] it was 105% (inactive). The fold change in [6] (stronger effect = lower value) was 1.01 (inactive) and 0.947 (inactive); in [6] (setting [20]) it was 0.736 and 0.687. Besides, the cell count in [6] (setting [21]) is 10200 and 9110; in assay [6] (setting [22]) it was 10200 and 9620. Further, the result in [7] was inactive. Further, in [8], the z-score was 0.505 (inactive) and 0.035 (inactive).

Regarding `c1cncc(C2=NCCC2)c1`, the survival in assay [15] is 4.17 (inactive). Further, the parasite load remaining in [16] is 113% (inactive). In addition, the viability in assay [16] is 106%. For the same compound, in assay [17] (actives lie on both sides), the red/green cell ratio (normalised) is 0.94 (inactive). In addition, the figures for the normalised cell number in assay [17] (measured here: epithelial PC-3E GFP cell survival) and in assay [17] (measured here: mesenchymal TEM4-18 mCherry cell survival) were 1 and 0.94, respectively. Also, the fold change is 0.891 (inactive) in [6] (stronger effect = lower value) and 1.54 in assay [6] (setting [20]). For the same compound, the cell count in [6] (setting [21]) was found to be 7680; in assay [6] (setting [22]), 8620. The luciferase signal in assay [18] is 48 AU (inactive).

In the case of `COC(=O)[C@@H](N)CCCN=C(N)N[N+](=O)[O-]`, in assay [1], the period change is -0.07 h (inactive). For the same compound, the inhibition in assay [2] was -2% (inactive). Also, the fluorescence ratio (interference) in assay [3] was 1 (inactive). Also, the remaining activity was 81.5% (inactive) in [4] and 117% (inactive) in assay [5]. Moreover, the fold change in assay [6] (stronger effect = lower value) was 1.06 (inactive) and 1.11 (inactive) and 0.952 (inactive); in [6] (setting [20]), 1.8 and 0.812 and 0.955. The cell count in [6] (setting [21]) was 11200 and 5930 and 8740; in assay [6] (setting [22]), 10600 and 5320 and 9180. Further, the call in [7] was inactive. The z-score in [8] was 0.23 (inactive) and 0.29 (inactive).

Turning to `CN1CCc2cc3c(cc2[C@H]1[C@@H]1OC(=O)c2c1ccc1c2OCO1)OCO3`, in [9], the score came out at 1.32. The same compound showed a rescue above control in assay [10] of 3.46. The cytochrome c release ratio in assay [11] is 0.82. Further, in assay [12], the inhibition of aggregation was 59.1%. In addition, the glutamate uptake change in assay [13] amounted to 4.35%. In addition, the aggregation suppression score in assay [14] amounted to 0.931. The period change in assay [1] is 0.03 h (inactive). For the same compound, the survival in assay [15] was 5.92 (inactive). For the same compound, the parasite load remaining in [16] was 65% (inactive) and 87.6% (inactive). For the same compound, the viability in assay [16] was 109% and 77.4%. The remaining activity in [4] is 114% (inactive). Moreover, the fold change is 0.865 (inactive) and 0.821 (inactive) and 0.983 (inactive) in assay [6] (stronger effect = lower value); 1.2 and 0.761 and 1.26 in assay [6] (setting [20]). The cell count was 9130 and 8360 and 9120 in assay [6] (setting [21]); 10600 and 10200 and 9280 in assay [6] (setting [22]). For the same compound, the z-score in assay [19] (MELAS cybrid survival, CellTiter-Glo 48 h, stronger effect = higher value) is -0.206 (inactive); in [19] (Rieske KO mouse fibroblast survival, CellTiter-Glo 72 h), -0.158; in assay [8], 0.335 (inactive). In addition, in [18], the luciferase signal was 44 AU (inactive).
